This note sets out measurements from the supplement of paper PMC10981050.

SMILES strings stand for the structures.

Usually cell viability stands for a read-out of living cells in per cent, often relative to untreated cells.

The experiment concerns MOLM14. As to the kind of experiment: cell viability relative to vehicle control; higher = less cytotoxic. The conditions noted are these: 10 µM; SRSF2 genotype: SRSF2 wt/wt. In outline:
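Each screen used CRISPR-edited mutant and wild-type clones from four leukaemia lines. Compounds were acoustically dispensed at a single 10 µM dose, and CellTiter-Glo luminescence was read after 48 h with the supernatant first removed. Viability was analysed in Genedata Screener and given as percent of the on-plate vehicle control.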
On to `Cc1cccc(-c2[nH]c(C(C)(C)C)nc2-c2ccc3c(c2)OCO3)n1`, for which the cell viability came out at 83.8%.

`CCOc1ccc(Cc2cc([C@]34OC[C@](CO)(O3)[C@@H](O)[C@H](O)[C@H]4O)ccc2Cl)cc1` [Ertugliflozin]: the cell viability stood at 102%. In the case of `COC(=O)[C@H](c1ccccc1Cl)N1CCc2sccc2C1` [Clopidogrel (Plavix)] it was 96.9%. As for `CCCCCCCCCCCCCCCC(=O)OC` [Methyl palmitate], the figure is 97.7%.

Consider `O=[N+]([O-])c1ccc(S(=O)(=O)N2CCN(c3ccnc4cc(Cl)ccc34)CC2)c([N+](=O)[O-])c1`, for which the cell viability came to 22.7%. `Clc1ccc(COC(Cn2ccnc2)c2ccc(Cl)cc2Cl)c(Cl)c1` (configuration not stated) [Miconazole (Monistat)]: the cell viability is 54.8%.

`C[n+]1cc2c3c(ccc2c2ccc4cc5c(cc4c21)OCO5)OCO3` [Sanguinarine chloride]: the cell viability came to 0.34%.

As to `CC1(C)Cc2c(sc(NC(=O)c3ccn[nH]3)c2C(N)=O)C(C)(C)O1`, the cell viability turned out to be 102%.

For `CCN=C1N[C@@H]2[C@@H](O)[C@H](O)[C@@H](CO)O[C@@H]2S1` [Thiamet G], the cell viability worked out at 99.8%. For the molecule `O=C(c1cccc(Cl)c1F)N1CCN(Cc2cccc(Nc3nccs3)n2)CC1`, the cell viability was 71.4%. In the case of `O=C(Cn1ccnc1[N+](=O)[O-])NCc1ccccc1` [Benznidazole] it was 99.4%.

For the molecule `CC[C@@]1(O)C(=O)OCc2c1cc1n(c2=O)Cc2cc3cc(O)ccc3nc2-1` [Hydroxy Camptothecine], the cell viability came to 0.32%. In the case of `C[C@H](Nc1ncnc2[nH]cnc12)c1cc2ccc(F)cc2nc1-c1ccccn1` it was 67%. With `CC1(C)[C@@H](O[C@H]2O[C@H](C(=O)O)[C@@H](O)[C@H](O)[C@H]2O[C@@H]2O[C@H](C(=O)O)[C@@H](O)[C@H](O)[C@H]2O)CC[C@]2(C)[C@H]3C(=O)C=C4[C@@H]5C[C@@](C)(C(=O)O)CC[C@]5(C)CC[C@@]4(C)[C@]3(C)CC[C@@H]12` [Dipotassium glycyrrhizinate], the cell viability worked out at 103%. As for `O=C(NC1(c2ccccc2)CC1)c1c(CN2CCC(N3CCCCC3)CC2)c(-c2cccc(C(F)(F)F)c2)nc2cc(Br)ccc12`, the figure is 71.4%. On to `O=c1cc(-c2ccc(O)cc2)oc2cccc(O)c12` [4',5-Dihydroxyflavone], for which the cell viability worked out at 72.5%. In the case of `C[C@@H]1CC[C@H]2C(C)(C)[C@H]3C[C@@]12CC[C@@]3(C)O` [Cedrol] it was 104%; in that of `N#Cc1cc2cc(CN3CCC(Nc4ncnc5sc(CC(F)(F)F)cc45)CC3)ccc2[nH]1`, 23.4%. Regarding `CCC(CC)(NC(=O)C(C)C)C(=O)N[C@@H](CCCN=C(N)N)C(=O)NC1(C(=O)NC(c2ccc(F)cc2)c2ccc(F)cc2)CCCC1`, the cell viability came out at 99.3%.

Regarding `CNCCc1ccccn1` [Betahistine], the cell viability worked out at 105%. In the case of `O=C(O)c1ccc(O)cc1` [4-Hydroxybenzoic acid] it was 99.5%.

As for `CC(C)C(=O)Nc1ccc([N+](=O)[O-])c(C(F)(F)F)c1` [Flutamide (Eulexin)], the cell viability was 95.4%.
